What all share (experiment): PBM; 200 nM protein, PBS
Common to all, as to details: dsDNA, one strand shown

Assay [1] has as its target HOXA7 (Homo sapiens, UniProt P31268 116-202).
For assay [2], the target named is HOXA7 (Homo sapiens, UniProt P31268 116-202, W177C).
In assay [3] the target is T1, VENTX (Homo sapiens, UniProt O95231 78-163, R121Q).
T1 sequence: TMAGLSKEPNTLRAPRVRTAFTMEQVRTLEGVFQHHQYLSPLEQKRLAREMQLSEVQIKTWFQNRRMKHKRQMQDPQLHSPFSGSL

Assay [4] concerns the target T2, VENTX (Homo sapiens, UniProt O95231 78-163, Y115F).
T2 sequence: T1 sequence with Y38F, Q44R

Assay [5] has as its target MSX2 (Homo sapiens, UniProt P35548 130-214).
Assay [6] concerns the target ALX3 (Homo sapiens, UniProt O95076 139-225, L168V).
Assay [7] deals with HOXA2 (Homo sapiens, UniProt O43364 129-215, R185T).
Chain of HOXA2 (Homo sapiens, UniProt O43364 129-215, R185T) (O43364 129-215 R185T): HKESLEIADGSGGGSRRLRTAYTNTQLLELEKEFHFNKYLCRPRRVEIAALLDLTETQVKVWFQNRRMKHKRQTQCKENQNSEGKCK
Assay [8] concerns the target HOXA2 (Homo sapiens, UniProt O43364 129-215, R185K).
Assay [9] concerns the target HOXA2 (Homo sapiens, UniProt O43364 129-215, Y150S).
The target of assay [10] is HOXA2 (Homo sapiens, UniProt O43364 129-215).
Chain of HOXA2 (Homo sapiens, UniProt O43364 129-215) (O43364 129-215): as the sequence (O43364 129-215 R185T) above, with T57R counted along it
Assay [11] concerns the target HOXA4 (Homo sapiens, UniProt Q00056 201-287, W262F).
In assay [12] the target is T3, PAX4 (Homo sapiens, UniProt O43316 9-242, R200K).
T3 sequence: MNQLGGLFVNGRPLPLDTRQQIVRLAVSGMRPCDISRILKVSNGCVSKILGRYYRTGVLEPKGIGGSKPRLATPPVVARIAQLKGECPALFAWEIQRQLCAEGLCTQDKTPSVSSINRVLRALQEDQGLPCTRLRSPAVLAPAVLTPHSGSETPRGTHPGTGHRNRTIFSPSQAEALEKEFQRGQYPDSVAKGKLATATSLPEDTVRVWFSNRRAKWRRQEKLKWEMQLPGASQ

The target of assay [13] is T4, PAX4 (Homo sapiens, UniProt O43316 9-242).
T4 sequence: T3 sequence with K192R

For assay [14], the target named is T5, PAX4 (Homo sapiens, UniProt O43316 9-242, R200Q).
T5 sequence: T3 sequence with K192Q

Assay [15] deals with T6, PAX4 (Homo sapiens, UniProt O43316 9-242, F177V).
T6 sequence: T3 sequence with F169V, K192R

The target in assay [16] is T7, PAX4 (Homo sapiens, UniProt O43316 9-242, F177Y).
T7 sequence: T3 sequence with F169Y, K192R

Assay [17] has as its target T8, PAX4 (Homo sapiens, UniProt O43316 9-242, R227W).
T8 sequence: T3 sequence with K192R, R219W

In assay [18] the target is ALX3 (Homo sapiens, UniProt O95076 139-225, N203Q).
Chain of ALX3 (Homo sapiens, UniProt O95076 139-225, N203Q) (O95076 139-225 N203Q): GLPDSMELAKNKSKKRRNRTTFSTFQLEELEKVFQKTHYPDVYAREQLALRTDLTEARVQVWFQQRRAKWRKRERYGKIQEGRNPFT
In assay [19] the target is ALX3 (Homo sapiens, UniProt O95076 139-225).
Chain of ALX3 (Homo sapiens, UniProt O95076 139-225) (O95076 139-225): as the sequence (O95076 139-225 N203Q) above, with Q65N counted along it
In assay [20] the target is ALX3 (Homo sapiens, UniProt O95076 139-225, N203S).
Chain of ALX3 (Homo sapiens, UniProt O95076 139-225, N203S) (O95076 139-225 N203S): as the sequence (O95076 139-225 N203Q) above, with Q65S counted along it

Where a chain is given by its changes, count along the chain named.

Chain of MSX2 (P35548 130-214): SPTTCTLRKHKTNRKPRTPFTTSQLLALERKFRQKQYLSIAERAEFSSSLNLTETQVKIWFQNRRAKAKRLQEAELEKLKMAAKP
Chain of HOXA7 (Homo sapiens, UniProt P31268 116-202) (P31268 116-202): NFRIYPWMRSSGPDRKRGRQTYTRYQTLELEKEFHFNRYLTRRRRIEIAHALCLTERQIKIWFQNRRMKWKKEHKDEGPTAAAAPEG
Chain of HOXA4 (Q00056 201-287 W262F): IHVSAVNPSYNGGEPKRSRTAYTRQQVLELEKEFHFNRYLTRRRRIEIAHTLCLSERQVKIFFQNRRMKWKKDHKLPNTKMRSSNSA
Chain of ALX3 (Homo sapiens, UniProt O95076 139-225, L168V) (O95076 139-225 L168V): as the sequence (O95076 139-225 N203Q) above, with L30V, Q65N counted along it
Chain of HOXA2 (Homo sapiens, UniProt O43364 129-215, R185K) (O43364 129-215 R185K): as the sequence (O43364 129-215 R185T) above, with T57K counted along it
Chain of HOXA7 (Homo sapiens, UniProt P31268 116-202, W177C) (P31268 116-202 W177C): as the sequence (P31268 116-202) above, with W62C counted along it
Chain of HOXA2 (Homo sapiens, UniProt O43364 129-215, Y150S) (O43364 129-215 Y150S): as the sequence (O43364 129-215 R185T) above, with Y22S, T57R counted along it

In the case of AGCTGCCT, the binding signal in [1] was 8.26 upbm affinity estimate (log intensity, higher = more binding, comparable within an allelic series); in assay [2], 8.25 upbm affinity estimate (log intensity, higher = more binding, comparable within an allelic series).
Consider CCCCCAGC, for which the binding signal is 7.89 upbm affinity estimate (log intensity, higher = more binding, comparable within an allelic series) in assay [3]; 8.08 upbm affinity estimate (log intensity, higher = more binding, comparable within an allelic series) in [1]; 7.96 upbm affinity estimate (log intensity, higher = more binding, comparable within an allelic series) in [4]; 8.17 upbm affinity estimate (log intensity, higher = more binding, comparable within an allelic series) in [2].
In the case of AATAATTG, the binding signal in assay [5] is 13.7 upbm affinity estimate (log intensity, higher = more binding, comparable within an allelic series); in assay [6], 9.75 upbm affinity estimate (log intensity, higher = more binding, comparable within an allelic series).
As to ATAATTGC, the binding signal in [1] was 11.5 upbm affinity estimate (log intensity, higher = more binding, comparable within an allelic series); in assay [7], 12.4 upbm affinity estimate (log intensity, higher = more binding, comparable within an allelic series); in assay [8], 13.2 upbm affinity estimate (log intensity, higher = more binding, comparable within an allelic series); in assay [5] it was 14 upbm affinity estimate (log intensity, higher = more binding, comparable within an allelic series); in assay [9] it was 10.8 upbm affinity estimate (log intensity, higher = more binding, comparable within an allelic series); in assay [2] it was 8.84 upbm affinity estimate (log intensity, higher = more binding, comparable within an allelic series). Moreover, the binding signal in assay [10] is 12.2 upbm affinity estimate (log intensity, higher = more binding, comparable within an allelic series).
For the sequence AGGGTCCC, the binding signal in [11] is 9.78 upbm affinity estimate (log intensity, higher = more binding, comparable within an allelic series).
With GCCAGACC, the binding signal was 9.2 upbm affinity estimate (log intensity, higher = more binding, comparable within an allelic series) in assay [12]; 9.05 upbm affinity estimate (log intensity, higher = more binding, comparable within an allelic series) in assay [13]; 7.3 upbm affinity estimate (log intensity, higher = more binding, comparable within an allelic series) in [7]; 9.35 upbm affinity estimate (log intensity, higher = more binding, comparable within an allelic series) in [14]; 10.5 upbm affinity estimate (log intensity, higher = more binding, comparable within an allelic series) in [8]; 9.2 upbm affinity estimate (log intensity, higher = more binding, comparable within an allelic series) in assay [15]. The binding signal in assay [16] was 9.19 upbm affinity estimate (log intensity, higher = more binding, comparable within an allelic series); in assay [17], 9.26 upbm affinity estimate (log intensity, higher = more binding, comparable within an allelic series); in assay [9], 10.4 upbm affinity estimate (log intensity, higher = more binding, comparable within an allelic series); in [10], 7.38 upbm affinity estimate (log intensity, higher = more binding, comparable within an allelic series).
Regarding CCGTAGGC, the binding signal was 8.48 upbm affinity estimate (log intensity, higher = more binding, comparable within an allelic series) in [1] and 8.4 upbm affinity estimate (log intensity, higher = more binding, comparable within an allelic series) in assay [2].
Regarding CCGAGACC, the binding signal is 7.75 upbm affinity estimate (log intensity, higher = more binding, comparable within an allelic series) in [18]; 7.48 upbm affinity estimate (log intensity, higher = more binding, comparable within an allelic series) in [19]; 7.74 upbm affinity estimate (log intensity, higher = more binding, comparable within an allelic series) in [6]; 9.94 upbm affinity estimate (log intensity, higher = more binding, comparable within an allelic series) in assay [11]; 7.73 upbm affinity estimate (log intensity, higher = more binding, comparable within an allelic series) in assay [20].
As to CAGCCAGG, the binding signal in assay [3] was 8.2 upbm affinity estimate (log intensity, higher = more binding, comparable within an allelic series); in [4] it was 8.16 upbm affinity estimate (log intensity, higher = more binding, comparable within an allelic series).
As for GCAATTAC, the binding signal in [1] was 11.2 upbm affinity estimate (log intensity, higher = more binding, comparable within an allelic series); in assay [5], 13.7 upbm affinity estimate (log intensity, higher = more binding, comparable within an allelic series); in [2], 8.74 upbm affinity estimate (log intensity, higher = more binding, comparable within an allelic series).
With GCAGGCGC, the binding signal in assay [7] was 6.79 upbm affinity estimate (log intensity, higher = more binding, comparable within an allelic series); in assay [8], 10 upbm affinity estimate (log intensity, higher = more binding, comparable within an allelic series); in [9], 10.3 upbm affinity estimate (log intensity, higher = more binding, comparable within an allelic series); in assay [11] it was 9.73 upbm affinity estimate (log intensity, higher = more binding, comparable within an allelic series); in assay [10], 6.79 upbm affinity estimate (log intensity, higher = more binding, comparable within an allelic series).
CTGCATTA: the binding signal in [1] was 9.13 upbm affinity estimate (log intensity, higher = more binding, comparable within an allelic series); in assay [7], 9.52 upbm affinity estimate (log intensity, higher = more binding, comparable within an allelic series); in [8], 11.7 upbm affinity estimate (log intensity, higher = more binding, comparable within an allelic series); in assay [9], 10.6 upbm affinity estimate (log intensity, higher = more binding, comparable within an allelic series); in assay [2], 8.56 upbm affinity estimate (log intensity, higher = more binding, comparable within an allelic series); in [10], 9.83 upbm affinity estimate (log intensity, higher = more binding, comparable within an allelic series).
For the sequence AATTATTA, the binding signal in assay [1] is 11.3 upbm affinity estimate (log intensity, higher = more binding, comparable within an allelic series); in assay [18], 8.58 upbm affinity estimate (log intensity, higher = more binding, comparable within an allelic series); in [5], 13.4 upbm affinity estimate (log intensity, higher = more binding, comparable within an allelic series); in [19] it was 12.3 upbm affinity estimate (log intensity, higher = more binding, comparable within an allelic series); in assay [16], 10.9 upbm affinity estimate (log intensity, higher = more binding, comparable within an allelic series); in [6] it was 9.98 upbm affinity estimate (log intensity, higher = more binding, comparable within an allelic series). The binding signal is 11 upbm affinity estimate (log intensity, higher = more binding, comparable within an allelic series) in assay [17]; 8.91 upbm affinity estimate (log intensity, higher = more binding, comparable within an allelic series) in [2]; 11.5 upbm affinity estimate (log intensity, higher = more binding, comparable within an allelic series) in assay [11]; 8.68 upbm affinity estimate (log intensity, higher = more binding, comparable within an allelic series) in [20].

The values above are taken from PMC11006913.
